{
  "source": "PubChem BioAssay (NCI)",
  "note": "This is part of a sample that, as a whole, favours compounds with a hit. Of some 83,000 tested, about 20% had one in any assay.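 Step 1: grow cells in 96-well plates. Step 2: add test compound at a single concentration. Step 3: incubate 48 h. Step 4: record percent growth.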 Active and inactive are the calls of the source. The calls were made as follows: active = growth percent below 10; inactive = the rest.",
  "data": [
    {"test_system": "MDA-MB-468 breast", "test": "NCI-60 one-dose screen, 48 h (100 = growth as untreated, 0 = no growth, -100 = all killed)", "settings": "10 µM unless noted", "values": [
      {"smiles": "Cc1nnc(-c2cc3c(ccc4ccccc43)oc2=O)c2cn(-c3ccc(Cl)cc3)nc12", "growth": "96.4% (inactive)"},
      {"smiles": "CNCCN(C)c1ccc(Nc2cc(NC3CC3)n3ncc(C#N)c3n2)cc1NC(C)=O", "growth": "-54.5% (active)"},
      {"smiles": "CC(CN1CCCCC1)NC(=O)c1scnc1-c1ccccc1", "note": "(stereo not given)", "growth": "111% (inactive)"},
      {"smiles": "COc1ccc(NC(=O)c2sc3nc(C)c(C(=O)c4ccccc4)cc3c2N)cc1", "growth": "83.9% (inactive)"},
      {"smiles": "CCOc1cc(C(C)(C)C)ccc1C1=N[C@H](c2ccc(Cl)cc2)[C@H](c2ccc(Cl)cc2)N1C(=O)N1CCN(CC#Cc2cccc3c2CN([C@@H]2CCC(=O)NC2=O)C3=O)CC1", "growth": "-21.9% (active)"},
      {"smiles": "COc1cc(-c2nc(N3CCN(C)CC3)c3ccccc3n2)cc(OC)c1OC", "growth": "38.4% (inactive)"},
      {"smiles": "CCCCCCn1c(=N)n(CC(O)COc2cccc(C)c2)c2ccccc21", "note": "(stereo not given)", "growth": "-68.7% (active)"},
      {"smiles": "CCC(C)(CC)c1ccc(O)c(C)c1", "growth": "101% (inactive)"},
      {"smiles": "Brc1ccc(-c2cn3ccnc3c(-c3ccc(Br)cc3)n2)cc1", "growth": "33.2% (inactive)"},
      {"smiles": "COc1ccc(-c2nn(-c3cccc(NC(=O)Nc4ccc(Cl)c(C(F)(F)F)c4)c3)cc2-c2ccncc2)cc1Cl", "growth": "23.1% (inactive)"},
      {"smiles": "O=C(N/N=C/c1ccncc1)c1ccccc1Nc1cccc(C(F)(F)F)c1", "growth": "48.7% (inactive)"},
      {"smiles": "C/C=C(/C(=C/C)c1ccc(O)cc1)c1ccc(O)cc1", "growth": "-15.5% (active)"},
      {"smiles": "O=C1NC(=O)C(c2ccccc2)O1", "note": "(stereo not given)", "growth": "106% (inactive)"},
      {"smiles": "COc1cc(-c2nc(SCCC(C)C)nc(Nc3ccc(S(N)(=O)=O)cc3)c2C#N)cc(OC)c1OC", "growth": "42.8% (inactive)"},
      {"smiles": "COc1ccc(C2Nc3ncnc(N)c3N=C3c4ccccc4C(=O)C32)cc1", "note": "(stereo not given)", "growth": "86.1% (inactive)"},
      {"smiles": "O=C(CCCC(=O)Nc1ccc(Cn2nnc3cc(Cl)c(Cl)cc32)cc1)Nc1ccc(CN2N=NC3C=C(Cl)C(Cl)=CC32)cc1", "note": "(stereo not given)", "growth": "59.1% (inactive)"},
      {"smiles": "CN(C)c1ccc(C2CC(c3ccccc3)=NN2/C=C2\\SC(=O)NC2=O)cc1", "note": "(stereo not given)", "growth": "100% (inactive)"},
      {"smiles": "CSc1ccc(/C(=N/N=C(N)N)c2ccc(Cl)cc2)cc1", "growth": "-36.1% (active)"},
      {"smiles": "C=C(C)[C@@H]1CC[C@]2(COCCCNCCC#N)CC[C@]3(C)[C@H](CC[C@@H]4[C@@]5(C)CC[C@H](OCCCNCCC#N)C(C)(C)[C@@H]5CC[C@]43C)[C@@H]12", "growth": "8.32% (active)"},
      {"smiles": "CC1CCCN(CCCCCOc2ccc3oc4ccccc4c(=O)c3c2)C1", "note": "(stereo not given)", "growth": "52.2% (inactive)"},
      {"smiles": "COc1ccc(/C=C/C(=O)c2cccc(B(O)O)c2)cc1O", "growth": "34.9% (inactive)"},
      {"smiles": "O=C1Nc2ccccc2/C1=N/c1nc(-c2ccc(Cl)cc2)cs1", "growth": "59% (inactive)"},
      {"smiles": "Cn1c(N)c(N=Nc2ccc(S(=O)(=O)Nc3nccs3)cc2)c(=O)n(C)c1=O", "growth": "116% (inactive)"},
      {"smiles": "CCOC(=O)c1c(NC(=O)c2ccc(C(C)(C)C)cc2)sc2cc(OCCN3CCCCC3)ccc12", "growth": "85.8% (inactive)"},
      {"smiles": "O=C(Cn1c2ccccc2c2ccncc21)N/N=C/c1cc(O)c(O)c(O)c1", "growth": "111% (inactive)"},
      {"smiles": "O=c1n(CC2CO2)c(=O)n(CC2CO2)n1CC1CO1", "note": "(stereo not given)", "growth": "25.6% (inactive)"},
      {"smiles": "O=C(/C=C/c1cc(Cl)ccc1Cl)Nc1ncc(Cc2ccc(Cl)cc2)s1", "growth": "23.8% (inactive)"},
      {"smiles": "O=C1/C(=C/c2ccc(Cl)cc2)CCC/C1=C\\c1ccc(Cl)cc1", "growth": "67.9% (inactive)"},
      {"smiles": "CSc1nc2sc3c(c2c(=O)n1-c1ccc(C(C)C)cc1)CCC(=O)C3", "growth": "-16.5% (active)"},
      {"smiles": "O=C(CSc1nc2ccccc2c(=O)n1-c1ccccc1)Nc1cccc(C(=O)/C=C/c2ccccc2Cl)c1", "growth": "113% (inactive)"},
      {"smiles": "O=c1c2cc(-c3ccccc3)sc2nc2sc(-c3ccccc3)nn12", "growth": "101% (inactive)"},
      {"smiles": "O=[N+]([O-])c1ccc(N=Nc2cc(S(=O)(=O)O)c3cccc(S(=O)(=O)O)c3c2O)cc1", "growth": "118% (inactive)"},
      {"smiles": "Oc1[nH]c2ccccc2c1N=Nc1nnc2n1N=C(c1ccccc1)CS2", "growth": "104% (inactive)"},
      {"smiles": "COc1cc2c3c(n(CCCN4CCCC4)c(=O)c2cc1OC)-c1cc2c(cc1C3=O)OCO2", "growth": "84.1% (inactive)"},
      {"smiles": "COc1cc(-c2cc(C(=O)Nc3nc4ccccc4s3)nc3cc(-c4ccccc4)nn23)cc(OC)c1OC", "growth": "59.6% (inactive)"},
      {"smiles": "CC(=O)Oc1ccccc1C(=O)N(Cc1ccc2c(Cl)cc(Cl)c(O)c2n1)c1ccccc1", "growth": "40.9% (inactive)"},
      {"smiles": "COc1ccc(/C=C2\\CCCC3=C2N=C2SC(C)=NN2C3c2ccc(OC)c(OC)c2)cc1OC", "note": "(stereo not given)", "growth": "12.1% (inactive)"},
      {"smiles": "NC(=N\\N=C\\c1ccccc1O)/C(N)=N/N=C/c1ccccc1O", "growth": "74% (inactive)"},
      {"smiles": "COc1cccc(/C=N/NC(=S)NC2CC3CCC2C3)c1O", "note": "(stereo not given)", "growth": "68.2% (inactive)"},
      {"smiles": "COc1ccc(C[C@H](N)C(=O)N[C@@H]2[C@@H](CO)OC(n3cnc4c(N(C)C)ncnc43)[C@@H]2O)cc1", "note": "(stereo not given in full)", "growth": "-70.8% (active)"}
    ]}
  ]
}
